Measurements published in the supplement of paper PMC11417369.
± gives the standard deviation of the averaged measurements. Whole data set: some 25,000 sequences, median “ln(normalized median fluorescence intensity)” near 10, cut for the highest 2% near 12. Many of the other results were omitted from the sample, so the highest values are more common in it than they were.

system: PfAP2-G AP2 domain (GST-tagged); experiment: gcPBM binding intensity (ln(normalized median fluorescence intensity)); higher = stronger DNA binding
In short: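 GST-tagged P. falciparum DNA-binding domains, expressed in E. coli (about 25 μg on average), were applied for 1 h to an Agilent 4 × 180k array of primer-extended double-stranded 36-bp intergenic genomic probes plus negative controls. The binding buffer was 1× PBS with 1% milk, 0.2 mg/ml BSA, 0.5% salmon testes DNA and 0.03% Triton X-100. Bound protein was detected with Alexa488 anti-GST antibody and scanned at 488 nm. Binding intensity is the highest Masliner-normalised natural-log median intensity across replicate spots of either probe orientation.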

Row | Sequence | gcPBM binding intensity (ln)
1 | AATAATTGTTATAGTTGTACAATACATATATTACAA [XGTACX_site30] | 11.3 ± 0.63
2 | GACATTAATTATTTGACACACGACTGGGTGGTGATT [CACACA_site306] | 10.09 ± 0.021
3 | ATGAATTAACCTAATCGTACAATAAATATTATTATA [XGTACX_site596] | 11 ± 0.81
4 | ATTTTTTCTGTCTTAATTGGACCCACTGCAAATGGG [CACACA_negctrl_site1158] | 10.9 ± 0.54
5 | TATATATATTATATATGTACATATATTTTTTTTTTT [XGTACX_site127] | 11.2 ± 0.81
6 | TTATTTTCAAAATGTTGTACACACAAAAAAAAAAAA [XGTACX_site3151] | 11.4 ± 0.93
7 | AAGTTATTTATATATACACACAAATATAAATAATAT [CACACA_site1228] | 9.97 ± 0.014
8 | TTAAGATGCATAAATACATGCAAAGTAAATAATTCT [TGCATGCA_site517] | 9.88 ± 0.014
9 | TGAAATAAAATTTGTACACACATATATATATATATA [CACACA_site586] | 11.1 ± 0.81
10 | ATATGTTACTTTACATAAAGAAGAAGAAGAAGAAAA [CACACA_negctrl_site985] | 9.805 ± 0.064
11 | ATATATATATATAGTAGTACTCTCTCTGTATATATA [XGTACX_site3754] | 11.3 ± 0.75
12 | CTATAATAGAAGTGTACACACATATTTATGTCTGTA [CACACA_site7462] | 11.7 ± 0.93
13 | TAAATTAATAAAAAGTGTACATAATATACATATATA [XGTACX_site8604] | 11.3 ± 0.66
14 | TGTTATATTTGTGCGTGTACACATTTGAAAAAATAT [XGTACX_site3796] | 11.8 ± 1.1
15 | AAACCAAAAATAACACGTACAAAAATAAAAAGTATA [XGTACX_site4261] | 11.2 ± 0.74
16 | TGCTGTATATTTTTCTGTACACATTTATATATTCCA [XGTACX_site6244] | 11.6 ± 0.87
17 | ATGCTTTTTTATAAAAGTACATAAAGTTTTTACACT [XGTACX_site7307] | 11.3 ± 0.81
18 | TTTTGTTTTGTTTTGTTTTGTTTTGTTTTATTTTAT [GTGCAC_negctrl_site383] | 9.86 ± 0.27
19 | AAATAAAATTTTTGTTGTACTTATTTTTAGTATACT [XGTACX_site4254] | 11.5 ± 0.81
20 | GTCGCCAAAAGGTGTACACATAATGCATTATCATAA [CACACA_site6112] | 11.7 ± 0.88
21 | ATTTTAGAATTTAATACACACAAAAAAAAAAAATTA [CACACA_site3704] | 10 ± 0.33
22 | AAGGTATAGAAACACACACACGTGAATATAGTTTAA [CACACA_site5109] | 10.01 ± 0.028

Row | Sequence | gcPBM binding intensity (ln)
23 | AATATTTTGATGTGTACACATTAATACAGTTTTACA [CACACA_site5711] | 11.7 ± 0.91
24 | TATATTTATAACAACACACACAGATCATAAAACTGC [CACACA_site7086] | 10.2 ± 0.12
25 | AAATAAAAGTTCACCTGTACACACATATATATATGT [XGTACX_site3513] | 11.5 ± 0.66
26 | TATAGGTATGTATGTACACACAAAAAATGGAATATA [CACACA_site7704] | 11.4 ± 0.76
27 | AACATATACACGAACACACACACATATAAATAAATA [CACACA_site6380] | 10.3 ± 0.37
28 | TATATAATATATTTATGTACGTATTTAAAAATTTAT [XGTACX_site160] | 11.6 ± 0.98
29 | GCCATAAAGATATATACACACATAAAAAAAAGTTAT [CACACA_site6674] | 10.1 ± 0.16
30 | CGATATGTTCAATATTGTACTATTTATAATAATATG [XGTACX_site3051] | 11 ± 0.69
31 | AATATATACATATATGTACACACATTACAGATGTAC [CACACA_site8227] | 11.5 ± 0.73
32 | AATGTACACCCACCCACACACAAACAAATATATATA [CACACA_site5521] | 11.4 ± 0.92
33 | ATATATATATATATATGTACTTAATATTTCTTATTT [XGTACX_site6206] | 11 ± 0.76
34 | AAAAAAAAAACAAATACACACGCACCCAAAAAAAAA [CACACA_site8166] | 10.5 ± 0.26
35 | GGTGATATAATATATACATGCACATATATATTATTA [TGCATGCA_site970] | 9.9 ± 0.042
36 | TGGCACTAAAAAAATAAACACACAGATTTATATAAT [CACACA_site8386] | 9.81 ± 0.18
37 | TAATACATACACACATGTACATACAGAAATAAATAA [XGTACX_site3245] | 11.2 ± 0.81
38 | AAGAAATAAAAAGAATGTACACAATATGTATTATAA [XGTACX_site4733] | 11.5 ± 0.69
39 | TTTTTTTTCTCACAAAAAATAATTAACAAAAAGGAA [XGTACX_negctrl_site154] | 10.2 ± 0.32
40 | ATCATGAAATATATTTGTACACATAATAATATAATA [XGTACX_site8798] | 11.4 ± 0.89
41 | TTTTTCATAAAAAAATAAAAAAAATTAACATAGAAA [XGTACX_negctrl_site11] | 9.95 ± 0.26
42 | GGTCTTATTTTTAGTAGTACAAATATAATATACATA [XGTACX_site6483] | 11.4 ± 0.83
43 | ATTTCTAAATGTTGGTGTACGTTTTTTTATAACCTT [XGTACX_site1752] | 11.6 ± 1.1
44 | AGAAATTTACAAATACGTACACACATATATATATAT [XGTACX_site3141] | 11.9 ± 1.4
